Results published in PubChem BioAssay (NCI).
This is part of a sample that, as a whole, favours compounds with a hit. Of some 83,000 tested, about 20% had one in any assay.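 How to read the values: 0–100, growth inhibition (40 = 60% inhibited); 0, no net growth; -100 to 0, cell death (-40 = 40% of starting cells died; -100 = all dead).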 A number with no mark means an inactive call. Calls of active or inactive are those of the source. The calls were made as follows: active = growth percent below 10; inactive = the rest.

Tests used:
Experiment in all cases: NCI-60 one-dose screen, 48 h (100 = growth as untreated, 0 = no growth, -100 = all killed)
Conditions in all cases: 10 µM unless noted
SR leukemia = tested on: SR leukemia
RPMI-8226 leukemia = tested on: RPMI-8226 leukemia
OVCAR-8 ovarian = tested on: OVCAR-8 ovarian
OVCAR-5 ovarian = tested on: OVCAR-5 ovarian
OVCAR-4 ovarian = tested on: OVCAR-4 ovarian
SK-OV-3 ovarian = tested on: SK-OV-3 ovarian
IGROV1 ovarian = tested on: IGROV1 ovarian
OVCAR-3 ovarian = tested on: OVCAR-3 ovarian
HS 578T breast = tested on: HS 578T breast
NCI/ADR-RES ovarian = tested on: NCI/ADR-RES ovarian
T-47D breast = tested on: T-47D breast
BT-549 breast = tested on: BT-549 breast
MDA-MB-435 melanoma = tested on: MDA-MB-435 melanoma
SW-620 colon = tested on: SW-620 colon
MCF7 breast = tested on: MCF7 breast
HCT-116 colon = tested on: HCT-116 colon
HCC-2998 colon = tested on: HCC-2998 colon
KM12 colon = tested on: KM12 colon

SMILES | growth (SR leukemia) | growth (RPMI-8226 leukemia) | growth (OVCAR-8 ovarian) | growth (OVCAR-5 ovarian) [%] | growth (OVCAR-4 ovarian) [%] | growth (SK-OV-3 ovarian) [%] | growth (IGROV1 ovarian) | growth (OVCAR-3 ovarian) | growth (HS 578T breast) | growth (NCI/ADR-RES ovarian) | growth (T-47D breast) | growth (BT-549 breast) | growth (MDA-MB-435 melanoma) | growth (SW-620 colon) | growth (MCF7 breast) | growth (HCT-116 colon) | growth (HCC-2998 colon) | growth (KM12 colon)
O=S1(=O)CCC(N(/N=C/c2ccco2)c2ccccc2)C1 (stereo not drawn) | 91% | 100% | 94.7% | 107 | 127 | 110 | 104% | 105% | 94.3% | 98.7% | 103% | 101% | 107% | 95.4% | 96.4% | 97.4% | 97.6% | 103%
CCCCNC(=O)Oc1ccc(/C(=C(\C)c2ccccc2)c2ccc(OCCN(CC)CC)cc2)cc1 | 14.5% | 49.8% | 77% | 77.7 | 79.7 | 74.5 | 77.2% | 75.1% | 39.8% | 84.4% | 40.3% | 72.3% | 58.7% | 69.7% | 33.8% | 48.1% | 82.6% | –
COc1cccc(-c2nc3sccn3c2-c2ccnc(NCCCNS(=O)(=O)c3ccc(C(F)(F)F)cc3)c2)c1 | 51.2% | 33% | 45.1% | 95.7 | 38.3 | 72.6 | 60.5% | 61.7% | 63.1% | 35.5% | 23.7% | 54.6% | 36.8% | 68.5% | 31.1% | 41.9% | 72.2% | 57.2%
CNc1ccc(Br)c2c1C(=O)c1ccccc1C2=O | 101% | 87.8% | 105% | 111 | 100 | 112 | 99.1% | 121% | 107% | 103% | 97.1% | 104% | 108% | 107% | 72.4% | 96.6% | 109% | 107%
COc1cc(NC(N)=NCCC(C)(C)Oc2ccc(C(F)(F)F)cc2)ncc1C#N | -54.9% (active) | -49.6% (active) | -76.6% (active) | 28.9 | 12 | 48.8 | -38.9% (active) | -75% (active) | 38.1% | 0.0363% (active) | -44.6% (active) | 40.4% | -91.2% (active) | -79% (active) | -71.1% (active) | -88.4% (active) | -86.6% (active) | -51.7% (active)
N/C(=N\C(N)=N\c1nc2ccccc2s1)c1ccncc1 | 19.7% | 45.8% | 75.6% | 96.6 | 100 | 89.4 | 58.2% | 39.7% | 80.3% | 33% | 65.4% | 61.7% | 1.82% (active) | 35.2% | 42.4% | 47.7% | 79.1% | 52.1%
Nc1cccc(-c2nc3sccn3c2-c2ccnc(NCCNS(=O)(=O)c3ccc(C(F)(F)F)cc3)n2)c1 | 35.4% | 61.7% | 38.3% | 90.5 | 43.2 | 53.5 | 36.3% | 53.4% | -15.1% (active) | 71.5% | 46.2% | 52.7% | 27% | 100% | 32.8% | 55.1% | 121% | –
Oc1ccccc1/C=N/NC(=S)NC1CC2C=CC1C2 (stereo not drawn) | 30.1% | 63.5% | 84.3% | 109 | 78.1 | 95.7 | 62.2% | 67.4% | 98.2% | 0.723% (active) | 79.9% | 61% | 11.9% | 45.5% | 80.7% | 42.9% | 66.5% | 53%
Cn1ccc(Nc2nccc(Oc3ccc(C(=O)Nc4cccc(F)c4)c(Cl)c3)n2)c1 | 98.3% | 107% | 88.2% | 87.9 | 67 | 15.9 | 62.4% | 55.6% | 96.9% | 96.6% | 38.8% | 80.5% | 81.3% | 85.4% | 85.9% | 86.8% | 81.9% | 102%
COc1ccc2[nH]c(=O)c(/C=N/Nc3nc(-c4ccccc4)cs3)c(O)c2c1 | 56.2% | 70.6% | 55.1% | 85.6 | 47.9 | 76.8 | 70.3% | 24.2% | 112% | 37.7% | 72.6% | 60.8% | 79.3% | 67.2% | 67.2% | 50.8% | 77.6% | 69.3%
CN1C(=O)N(C)C2C1NN=c1s/c(=C\c3cccnc3)c(=O)n12 (stereo not drawn) | 27.3% | 95.4% | 93.2% | 93 | 93.6 | 85 | 80.8% | 65.6% | 84.8% | 78.5% | 91.2% | 79.9% | 8.5% (active) | 59.1% | 51.6% | 75.9% | 92.2% | 53.8%
CCN1CCN(c2nc(NNC(=O)c3ccccc3)nc(N3CCN(C(c4ccccc4)c4ccccc4)CC3)n2)CC1 | -20.5% (active) | 42% | 74.3% | 96.2 | 38.2 | 89.7 | 53.1% | 52.1% | 79.2% | 79% | 40.7% | 79.1% | 60.2% | 5.78% (active) | 28.9% | 20.2% | 31.7% | 58.4%
O=C(Nc1ccncc1)C(=O)c1cn(S(=O)(=O)c2ccc(Br)cc2)c2ccccc12 | 26.1% | 35% | 58.6% | 64.4 | 73.3 | 93.9 | 45.1% | 14.7% | 56.2% | 9.49% (active) | 41% | 41.1% | -3.46% (active) | 18.2% | 19.7% | 14.3% | 72% | 26.2%
N[C@@H]1CCN(C(=O)c2cc3cc(Cl)c(F)c(F)c3[nH]2)C1 | 88.3% | 96% | 96.3% | 90.3 | 96.5 | 89.3 | 80.7% | 97.6% | 87.5% | 103% | 82.2% | 1.7% (active) | 97.3% | 96.6% | 94.5% | 92.8% | 96.1% | 98.8%
COc1cc(/C=C/C(=O)c2ccc(Nc3ncnc4cc(OC)c(OC)cc34)cc2)cc(OC)c1 | 30.6% | -2.38% (active) | 95.3% | 112 | 107 | 116 | 99.5% | 104% | 97.3% | 97.3% | 100% | 105% | 51.8% | 109% | 73% | 30.8% | 106% | –
Nc1cccc(-c2nc3sccn3c2-c2ccnc(NCCCNS(=O)(=O)c3cccc4ccccc34)n2)c1 | 38.7% | 8.33% (active) | 23.5% | 92.1 | 24.6 | 63.1 | 36.7% | 37.6% | 44.7% | 38.3% | -2.4% (active) | 7.66% (active) | 23.2% | 68.2% | 25.2% | 36.1% | 60.7% | 23.6%
c1coc(CNc2ccnc(Nc3ccc(OCCN4CCCCC4)cc3)n2)c1 | 61.5% | 71.1% | -5.87% (active) | 97 | 87.6 | 103 | 98.1% | 90.1% | 80.9% | 104% | 91.2% | 97.5% | 95.5% | 98.7% | 71.4% | 68.4% | 99.5% | 84.8%
